Most compounds without a hit are left out; they make up all but 19% or so of the library.
TDP1 block = inhibitors of human tyrosyl-DNA phosphodiesterase TDP1 | Q9NUW8 | recombinant TDP1, AlphaScreen DNA substrate cleavage | Potency, µM (highest dose often 130 µM), for the others: top-dose activity change, negative = inhibition, most hits filed as inhibitors | 0.28% of 350,000 active; further: nearly all actives have a fitted effect of over 40% in size
Target sequence (Q9NUW8 whole entry, looked up): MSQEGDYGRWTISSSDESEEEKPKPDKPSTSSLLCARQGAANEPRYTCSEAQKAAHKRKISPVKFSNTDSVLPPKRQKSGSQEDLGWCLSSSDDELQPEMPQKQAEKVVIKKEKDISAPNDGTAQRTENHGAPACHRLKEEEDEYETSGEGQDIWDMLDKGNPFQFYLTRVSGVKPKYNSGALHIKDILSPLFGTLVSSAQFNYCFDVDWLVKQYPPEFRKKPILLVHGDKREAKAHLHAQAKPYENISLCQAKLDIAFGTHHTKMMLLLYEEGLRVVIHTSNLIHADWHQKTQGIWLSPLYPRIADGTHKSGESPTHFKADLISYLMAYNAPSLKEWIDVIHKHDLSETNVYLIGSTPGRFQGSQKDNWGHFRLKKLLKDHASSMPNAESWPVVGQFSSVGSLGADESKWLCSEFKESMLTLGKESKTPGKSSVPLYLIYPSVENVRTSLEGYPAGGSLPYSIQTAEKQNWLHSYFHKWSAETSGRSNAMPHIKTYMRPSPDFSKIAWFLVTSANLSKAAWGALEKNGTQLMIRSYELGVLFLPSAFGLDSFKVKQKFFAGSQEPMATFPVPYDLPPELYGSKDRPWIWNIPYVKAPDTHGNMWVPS
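Tdp1 1 nM final; 15 min RT w/ cpd; substrate 15 nM, 5 min; beads 10 ug/ml, 10 min; AlphaScreen read. Neg ctrl: no enzyme.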
RORg inh = blocks mouse ROR gamma transcriptional activity; P51450; Drosophila S2 Gal4-RORgamma UAS-luciferase reporter, 20 h; Potency, µM (highest dose often 53.6 µM), for inactives: top-dose activity change, negative = inhibition, usual class: inhibitors; 5.4% of 310,000 active; further: nearly all actives have a fitted effect of over 60% in size
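Luciferase reporter read in Schneider cells carrying Gal4-RORγ (mouse) and UAS-Photinus luciferase; cells given compound 1 h before 700 uM copper sulfate induction, then incubated 20 h at ambient temperature.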
TDP1 cell CPT = DT40-hTDP1 cell growth loss with CPT; Potency, µM (titrated, usually from 46.2 µM), for inactives: at the top dose activity change, negative = growth inhibition, hits mostly inhibitors; chicken DT40 Tdp1-/-;hTDP1 cells + 20 nM CPT, ATP luminescence, 48 h; AID 686979; 12% of 420,000 active; further: nearly all actives have a fitted effect of over 55% in size
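Cell growth measured by CellTiter-Glo luminescence after a minimum 48 h, 37 C compound exposure with 20 nM CPT in Tdp1-knockout DT40 cells stably expressing hTDP1, seeded 400/well; qHTS titration format.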
DT40 TDP1 no CPT = qHTS for Inhibitors of human tyrosyl-DNA phosphodiesterase 1 (TDP1): qHTS in cells in absence of CPT | AID 686978, 2013 | DT40 Tdp1-/- hTDP1 cells, no CPT, ATP luminescence, 48 h | Potency, µM (top dose mostly 46.2 µM), inactives show at the top dose activity change, negative = growth inhibition, hits mostly inhibitors | 15% of 420,000 active; further: nearly all actives have a fitted effect of over 55% in size
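Seeded 400 DT40-hTDP1 cells/well (vehicle DMSO, no 20 nM CPT); pinned compounds; ≥48 hr at 37 °C; CellTiter-Glo luminescence as viability measure.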
Gal4-VP16 FLuc = Gal4-VP16 reporter inhibition counter-screen; Potency, µM (titrated, usually from 53.6 µM), without a hit: at the top dose activity, negative = inhibition, usual class: inhibitors; Drosophila S2 Gal4-VP16 UAS-luciferase, luminescence, 20 h; 3.5% of 310,000 active;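 further: Gal4-VP16 expression switched on by copper sulfate through the metallothionein promoter; nearly all actives have a fitted effect of over 50% in size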
Starred values were filed as active, the others as inactive; ? = inconclusive; · = no result shown; [ ] = another dose, or the depositor's remark. The call rests on the fitted dose curve; in most records, active means well fitted curve in the direction sought with a large enough effect; inconclusive means small, poorly fitted or top-dose-only effect, or another doubt; inactive means no such curve, though single readings can be large; an effect the other way counts as inactive or inconclusive. On the % scale 0 is the no-effect control and ±100 the full control effect; potency means the concentration at half of the fitted maximal effect.

SMILES	TDP1 block	RORg inh	TDP1 cell CPT	DT40 TDP1 no CPT	Gal4-VP16 FLuc
O=C(c1ccc(Cl)cc1)c1c[nH]c(C(=O)C(Cl)(Cl)Cl)c1	4.7%	-25.6%	11.6µM*	11.6µM*	-2.8%
CCc1ccc(NC(=O)CC(NCc2cccnc2)C(=O)O)cc1 (configuration not stated)	·	·	-10.3%	-8.1%	·
O=C(CN(c1cc(C(F)(F)F)ccc1Cl)S(=O)(=O)c1ccccc1)NCCc1ccccc1	·	·	?	20.6µM*	·
COC(=O)[C@@]12C[C@@H](CC(=O)NCc3ccc(OC)c(OC)c3)C(=O)N(Cc3ccccc3)C1=CCC(C)(C)C2	·	·	18.4µM*	?	·
COc1ccc(N2CCN(C(=O)CCCn3c(=O)c4cccn4c4cccnc43)CC2)cc1	3.5%	4.8%	?	?	-0.1%
NC(=O)c1ccc([N+](=O)[O-])cc1	14.4%	3.0%	·	·	-15.9%
Cc1cc2cc(CNS(=O)(=O)c3ccc4ccccc4c3)ccc2n1C	7.6%	29.9%	1.4%	-12.2%	3.6%
O=C(NCc1ccc(Cl)cc1Cl)C1CCN(S(=O)(=O)c2ccc3c(c2)OCCCO3)CC1	-1.4%	43.6%	20.6µM*	?	-11.7%
Cn1c(N)c(C(=O)COC(=O)c2cc(-c3ccco3)nc3ccccc23)c(=O)n(Cc2ccccc2)c1=O	-0.3%	-31.3%	·	·	-6.7%
COc1ccc(CCNC(=O)c2cc(-c3ccc(Cl)cc3)on2)cc1OC	3.6%	·	-1.6%	0.4%	·
Cc1cc2nc(-c3ccc(Cl)cc3)c(CC(C)(C)C)n2c(C)c1Br	·	·	14.6µM*	?	·
O=C(NCCc1ccccc1)C1CC(c2ccccc2O)=NO1 (configuration not stated)	4.4%	?	-0.4%	-28.0%	?
CCOc1ccccc1NC(=O)C1CCCN1S(=O)(=O)c1ccccc1C(F)(F)F (configuration not stated)	-2.6%	·	20.6µM*	20.6µM*	·
CC(=O)c1cc(NC(=O)c2ccc(Cl)cc2)c(=O)oc1/C=C/N(C)C	9.5%	?	?	?	?
O=C(CN1CCN(c2ccc(Cl)cc2)CC1)NCc1ccccc1	-2.7%	37.8%	?	?	0.2%
COc1ccccc1N(C)S(=O)(=O)c1ccc(C(=O)N(C)Cc2ccc(Cl)s2)cc1	0.3%	·	23.1µM*	14.6µM*	·
Cc1cccc(NC(=O)NCCCCc2ccccc2)c1	-5.8%	22.2%	-20.7%	-12.5%	0.9%
O=C(O)C1CC=CCC1C(=O)Nc1ccccc1Cl (configuration not stated)	4.0%	-35.8%	?	23.1µM*	-5.6%
COC/C=C/C1=CC2=CC(=O)C(C)(OC(=O)c3cnc4ccccc4n3)C(=O)C2=CN1c1ccc(OC)cc1 (configuration not stated)	15.5%[12.3 µM]	·	?	?	·
O=C1CC(N2CCN(c3ccccn3)CC2)C(=O)N1CC(c1ccccc1)c1ccccc1 (configuration not stated)	4.2%	1.2%	23.1µM*	?	-4.3%
CC(CN1CCCC1)OC(=O)c1ccccc1Cl (configuration not stated)	4.6%	-17.0%	4.4%	0.9%	-3.4%
NNc1cc2c(nn1)CCN(C(=O)c1ccccc1)C2	·	·	-5.3%	-3.1%	·
O=S1(=O)c2ccccc2N=NN1Cc1ccc(Cl)c(Cl)c1	-1.0%	-1.4%	·	·	17.7%
O=C1C=C(c2ccccc2C(F)(F)F)C[C@@H](c2ccc3c(c2)OCO3)C1	-1.8%	·	?	18.4µM*	·
Cc1ccc(-c2csc3ncnc(NCCN4CCOCC4)c23)cc1	0.0%	16.1%	?	23.1µM*	?
SMILES	TDP1 block	RORg inh	TDP1 cell CPT	DT40 TDP1 no CPT	Gal4-VP16 FLuc
O=C(CNc1cccc2ccccc12)c1ccc([N+](=O)[O-])cc1	-2.6%	-19.8%	14.6µM*	13µM*	19.8%
CCc1cc(C(=O)/C=C/c2cc3c(cc2C)OCCO3)c(O)cc1O	·	·	12.6µM*	11.2µM*	·
O=C(NNC(=O)C1COc2ccccc2O1)c1ccccc1O (configuration not stated)	-0.2%	·	?	16.4µM*	·
CCOC(=O)C(=NCC1CCCO1)NNc1cc(Cl)ccc1Cl (configuration not stated)	5.6%	10.1%	-7.3%	0.0%	-7.4%
COc1ccc(C(=O)CC(=O)C(=O)Nc2ccccc2Cl)cc1	·	6.31µM*	13µM*	10.3µM*	3.16µM*
CC(C)(C)OC(=O)CC1(C#N)c2ccccc2C(Br)=CN1C(=O)c1ccccc1 (configuration not stated)	1.0%	·	?	16.4µM*	·
C=CCC[C@@H](Cc1ccc(F)cc1)C(=O)OC[C@@H](C)NC(=O)[C@@H](CC=C)CC(=O)N[C@H](CO)Cc1ccccc1	1.8%	·	14.6µM*	?	·
Cc1ccc(NC(=O)CCn2c(=O)c3cccn3c3ccccc32)cc1C	6.0%	?	?	18.4µM*	3.4%
O=C(Nc1ccccc1C(F)(F)F)N1CCC2(CC1)Oc1ccccc1C(=O)N2Cc1ccccc1F	-5.9%	·	?	16.4µM*	·
CCc1ccc(-n2nc(C)c3c(C(=O)N4CCN(c5cccc(Cl)c5)CC4)cc(C)nc32)cc1	3.2%	·	?	20.6µM*	·
Cc1oc(-c2ccc3c(c2)OCCO3)cc1C(=O)NCC(=O)O	-5.6%	7.08µM*	2.2%	-19.3%	?
C/C(=N/NC(=O)CSc1nc2ccccc2n1C)c1ccncc1	1.3%	-15.4%	-14.0%	-22.5%	-1.6%
Cn1ncc2c(N3CCN(c4ccc(F)cc4)CC3)ncnc21	10.4%	·	?	18.4µM*	·
O=[N+]([O-])c1ccc(Oc2ccc(-c3cnc4ccccc4n3)cc2[N+](=O)[O-])cc1	0.0%	?	10.3µM*	14.6µM*	0.6%
O=C(Oc1ccccc1N1CCOCC1)c1sccc1Br	8.6%	13.6%	0.3%	-14.9%	-14.8%
CNC(=O)CC1C(=O)N(c2ccc(Cl)cc2)C(=S)N1CCc1ccc(OC)c(OC)c1 (configuration not stated)	-11.1%	?	?	9.2µM*	-24.6%
Cc1ccc(S(=O)(=O)Nc2c(C)nn(C)c2C)cc1C	·	·	20.6µM*	13µM*	·
CCC(C)NC(=O)c1cccc(OCc2c(C)noc2C)c1 (configuration not stated)	5.5%	-31.3%	11.1%	9.4%	2.6%
CCc1ccc(-n2nc(C)c3c(C)cc(=O)n(CC(=O)Nc4cc(Cl)ccc4OC)c32)cc1	8.4%	·	-0.2%	-18.7%	·

Screening data from PubChem.
